± gives the standard deviation of the averaged measurements. Over roughly 25,000 sequences, “ln(normalized median fluorescence intensity)” has its median near 8.6; the highest 2% begin near 10. The sample holds the highest values, similar sequences and a random draw of the others, so the mix is not that of the screen.
What follows are sequences tested on PfAP2-EXP AP2 domain (GST-tagged) (assay: gcPBM binding intensity (ln(normalized median fluorescence intensity)); higher = stronger DNA binding).
Outline: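 An Agilent 4 × 180k array carrying primer-extended double-stranded 36-bp intergenic genomic probes and negative controls received GST-tagged P. falciparum DNA-binding domains expressed in E. coli, about 25 μg on average, for 1 h. The binding buffer contained 1× PBS, 1% milk, 0.2 mg/ml BSA, 0.5% salmon testes DNA and 0.03% Triton X-100. Binding intensity is the top Masliner-normalised natural-log median intensity across replicate spots of either probe orientation, read after Alexa488 anti-GST antibody staining and a 488 nm scan.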

| Sequence | gcPBM binding intensity (ln) |
| --- | --- |
| ATACATACATACATACGTACATATGTATATATATAT [XGTACX_site8498] | 9.7 ± 0.19 |
| AAAAAAAAAATACATACACACACACCCACCCATATA [CACACA_site9187] | 9.14 ± 0.54 |
| CAATTAAAAAATAATACATGCATATAAATAGATATT [TGCATGCA_site427] | 8.71 ± 0.38 |
| AATATGTTATAAATATGTTATAAATAATAAATAAAT [GTGCAC_negctrl_site135] | 8.45 ± 0.47 |
| TATATATATATATAATGTACATAATAATAATACATC [XGTACX_site5587] | 9.84 ± 0.26 |
| AAACAAATATATATATGTACTTATAAAAAAAAAAAT [XGTACX_site2211] | 8.54 ± 0.45 |
| ATATATATATATATATGTACACATTAATGTTTTTTT [XGTACX_site167] | 10.4 ± 0.24 |
| TACATATACAGACACACACACACACCCCCACAAAAA [CACACA_site495] | 9.88 ± 0.52 |
| ATGATATTATAAAAAAGTACATATGTATATAATTAT [XGTACX_site7652] | 8.88 ± 0.45 |
| TATATATATTTATATGCATGTAATATATTTGTATTG [TGCATGCA_site323] | 8.71 ± 0.3 |
| AACAGACGAAGACACACACACATATATATATATATA [CACACA_site1020] | 10.2 ± 0.21 |
| AATTAATGGTTAAAGGTGCACAATACATATATTACA [GTGCAC_site9943] | 9.57 ± 0.45 |
| AAGACAATATATGCAGTGCATATACATACATATATA | 8.65 ± 0.25 |
| ATATATATATGTTTGTGTACTTATGATATCATATAA [XGTACX_site3276] | 9.66 ± 0.099 |
| TACATTGTATACATATGTACACATATATATATATAT [XGTACX_site6174] | 10.1 ± 0.4 |
| TATATACATTTTTATGTGCACATTTTATTTTTAAAT | 9.15 ± 0.31 |
| AAGAACAGAACGTACACACACATATATATATATATA [CACACA_site3457] | 10.2 ± 0.23 |
| AAAAAAAATACATACATACACACATATATATATATA [CACACA_site912] | 9.98 ± 0.38 |
| TGTATAATATTTGGTGCACACAAATTAACAACTGTT [CACACA_site9245] | 9.21 ± 0.32 |
| TGTAGTCTGGAGAAAAGTACATAGTATCTGGTAACC [XGTACX_site2025] | 8.62 ± 0.38 |
| AAGGAATAATATAAAACACACACATAAATATAAATA [CACACA_site9115] | 8.68 ± 0.26 |
| TCGGGAGGGGGGAAGCGTACATATATAAAATTATTA [XGTACX_site4683] | 10.4 |
| AGAAGGATATTATGAAGTACACATATTGTATATGGT [XGTACX_site7503] | 8.47 ± 0.35 |
| TCGAATATCTTATAGGTGCATCATAAATACATATGT | 8.69 ± 0.28 |

| Sequence | gcPBM binding intensity (ln) |
| --- | --- |
| TTATTATATAAAATAAATAACAAAAAAAATAAAATA [GTGCAC_negctrl_site548] | 8.45 ± 0.43 |
| AAAAAAAAAAAAAAAAGTACATATATATATAATTAT [XGTACX_site7836] | 8.54 ± 0.43 |
| TATAATTATATTTGGAGTACAAATTTTTTTTTTTTT [XGTACX_site7494] | 8.3 ± 0.32 |
| AGGAAAAAAGAAAAAACACACATAAATATATATATA [CACACA_site3085] | 9.64 ± 0.23 |
| TATCATTTATATATGTGTACTTATTTATTTATTTAT [XGTACX_site7961] | 8.82 ± 0.45 |
| TCTTTTAAACAGTACACACACACATATATATATATA [CACACA_site924] | 10.3 ± 0.22 |
| ATATTATGAAGGGATATTTTCAAAAATATTAGGAGA [CACACA_negctrl_site942] | 8.64 ± 0.41 |
| AAAGTGGCCATATATTTTTTTTTTTTTTTCCTTATT [CACACA_negctrl_site485] | 8.11 ± 0.53 |
| TTTGTGTAAAGAATCAGTACATATAATATATATATA [XGTACX_site1972] | 9.34 ± 0.33 |
| TATCGACATTTCATTTGTACATATATACATATATTT [XGTACX_site3346] | 8.64 ± 0.42 |
| AATAAATAAGCAACATGTACATACAAATATATACAT [XGTACX_site8529] | 8.48 ± 0.35 |
| GATAAAATGGATGGATGTACATTATTTCCATATAAT [XGTACX_site7781] | 8.55 ± 0.5 |
| AAAGCACCCAAGAATACACACAAATATTATAAAAAA [CACACA_site111] | 8.57 ± 0.58 |
| AAGAAAAACTTATATATATATATATATATATATATA [TGCATGCA_negctrl_site466] | 10.3 ± 0.29 |
| AGCAAAAATTAAATAAATAAATATATATATATATAT [TGCATGCA_negctrl_site449] | 10.2 ± 0.63 |
| ATATTTTAATTATAAAGTACATAAAAATATATAAAC [XGTACX_site6705] | 8.58 ± 0.3 |
| TATCATATAAAACATGCACACATATGTACTCTTATA [CACACA_site9249] | 8.77 ± 0.31 |
| AAAAAAAAATTAAAATGTACACATAAAAAAAAAAAA [XGTACX_site794] | 8.64 ± 0.42 |
| TATCTGTAAATGGACACACACATATATATATATATA [CACACA_site5926] | 10.2 ± 0.2 |
| ATATATATATATAGTTGTACTTAATTTTATATGTTA [XGTACX_site5256] | 10.2 ± 0.15 |
| ATATATATATTTGTATGTACATATATATATTCGTAT [XGTACX_site1640] | 9.23 ± 0.29 |
| TATTATATTCTGCTTACACACATATATATATATATA [CACACA_site3060] | 10.3 ± 0.38 |
| ACAAAAATATTATATTGTACATTATTAGTTCATATT [XGTACX_site6750] | 8.5 ± 0.3 |
| TATTGTATCCTTAATGCATGCACCAAATAAAAAAAG [TGCATGCA_site541] | 10.21 ± 0.064 |

— the supplement of paper PMC11417369
